In PubChem BioAssay AID743446 (Broad Institute, 2014):
Potency and affinity values are given separately. A number with no mark means an inactive call. The rule behind the calls is not given here.

Assay: viability loss in HEK293 cells – cell-based, plate reader, cherry-picked samples, cytotoxicity control, dose response (AID 743446)
Settings: hits give low values; at 26 µM unless noted

| SMILES | max activity |
| --- | --- |
| O=C(O)c1ccc(N/N=C/c2ccc3ncccc3c2)cc1 | 14.9% [at 12 µM] |
| COc1ccc(/C=C/C(=O)Nc2ccccc2C(=O)O)cc1OC | 13.2% [at 1.6 µM] |
| C[C@H]1CN([C@@H](C)CO)C(=O)c2cc(NC(=O)Nc3ccccc3)ccc2O[C@H]1CN(C)Cc1ccc(-c2ccccc2)cc1 | 25.6% [at 0.1 µM] |
| C[C@H]1CN([C@@H](C)CO)C(=O)c2cccc(NC(=O)NC3CCCCC3)c2O[C@@H]1CN(C)Cc1ccc(C(F)(F)F)cc1 | 27.3% [at 12 µM] |
| C[C@H]1CCCCO[C@H](CN(C)C(=O)Nc2cccc3ccccc23)[C@@H](C)CN([C@@H](C)CO)C(=O)c2cc(NS(=O)(=O)c3cn(C)cn3)ccc2O1 | 21.9% [at 0.05 µM] |
| C[C@H](CO)N1C[C@H](C)[C@H](CN(C)C(=O)Nc2cccc3ccccc23)OCCCC[C@H](C)Oc2ccc(NC(=O)c3ccccc3)cc2C1=O | 31.2% [at 12 µM] |
| CCNC(=S)NNC(=O)c1cc(-c2ccc(OCC)cc2)nc2ccccc12 | 15.8% [at 0.05 µM] |
| CCC(=O)N(C)C[C@H]1Oc2cc(C#CCC(C)C)ccc2S(=O)(=O)N([C@H](C)CO)C[C@@H]1C | 21.8% [at 0.05 µM] |
| O=C(Nc1cccc(-c2ccc(N3CCCCC3)nn2)c1)C(F)(F)F | -33.5% [at 3 µM] |
| COc1ccc(C(=O)Nc2ccc3ccccc3n2)c(OC)c1OC | -6.81% [at 0.1 µM] |
| O=C(COC(=O)c1ccccc1C(=O)c1ccc(Cl)c([N+](=O)[O-])c1)NC1CC1 | 8.38% [at 6 µM] |
| Cc1ccc(-c2csc(Nc3ccccn3)n2)cc1 | -11.1% |
| CC(C)N(C(=O)Nc1ccc2nsnc2c1)C(C)C | 12.5% |
| COc1ccc(-c2cc(C)nc3c(-c4ccccc4)cnn23)cc1 | -10.2% |
| Cc1c(NC(=O)c2cccc(NC(=O)COc3ccccc3C#N)c2)c(=O)n(-c2ccccc2)n1C | -14.7% [at 3 µM] |
| Cc1cc(C(=O)CN2C(=O)c3ccccc3S2(=O)=O)c(C)n1C(C)C | -20.6% [at 3 µM] |
| COc1ccc(CCNC(=O)C2CCN(S(=O)(=O)c3ccc(Cl)cc3)CC2)cc1OC | -15% [at 0.05 µM] |
| Oc1ccc(-c2csc(-c3cccnc3)n2)c(O)c1 | -34.3% |
| Cc1ccc(NC(=O)c2ncn(CC(=O)NCc3ccc4[nH]ccc4c3)n2)cc1C | 8.88% |
| O=C(Nc1cccnc1)c1cc(-c2ccc3c(c2)OCO3)on1 | 26.9% [at 12 µM] |
| CC(=O)c1ccc(S(=O)(=O)N2CCC(NC(=O)Nc3cccc(F)c3)CC2)cc1 | 28.3% [at 3 µM] |
| O=C(NCCOc1ccccc1)[C@@H]1CCCN1C(=O)c1cccs1 | -12.7% [at 0.05 µM] |
| CSc1nnc(NC(=O)c2ccc3c(c2)OCO3)s1 | -9.38% [at 12 µM] |
| Cc1csc(NC(=O)c2ccc(OCC3CCCO3)cc2)n1 (stereo not drawn) | 28.1% [at 3 µM] |
| Cc1cccn2c(CNCC3(c4ccccc4)CCCC3)c(C(=O)N3CCOCC3)nc12 | 13.8% [at 3 µM] |

| SMILES | max activity |
| --- | --- |
| COc1ccc(S(=O)(=O)N(C)C[C@@H]2OCc3cnnn3CCCC(=O)N([C@@H](C)CO)C[C@H]2C)cc1 | 0% [setting not given] |
| Cc1ccccc1OCC(=O)Nc1cccc(C(=O)O)c1 | 6.54% |
| Cc1ccc(-c2nc(-c3ccncc3)no2)cc1C | -14.8% |
| O=c1[nH]c(CSc2ccccn2)nc2c1oc1ccccc12 | -17.8% |
| Cc1ccccc1-c1ccc([C@H]2[C@@H](CO)N3CCCCN(S(=O)(=O)c4ccc(F)cc4)C[C@@H]23)cc1 | -101% |
| N#C[C@@H]1[C@H](c2ccc(C#Cc3ccccc3F)cc2)[C@@H](CO)N1C(=O)C1CCCC1 | -15.6% |
| O=C(NCCc1ccccc1)c1ccc2c(c1)OCO2 | 21.8% [at 12 µM] |
| O=C(O)c1ccc(N/N=C/c2ccc(OC(=O)c3cccc(Cl)c3)cc2)cc1 | -7.42% [at 3 µM] |
| O=C(Nc1cccc(C(=O)O)c1)Nc1ccc2c(c1)OCO2 | -18.7% [at 0.195 µM] |
| COCCn1c(C)cc(C(=O)CSc2nc3ccccc3s2)c1C | -17.4% |
| CC(C)(C)c1ccc(Cn2c(=O)cnc3ccccc32)cc1 | -26.8% [at 12 µM] |
| CC(=O)c1ccc(NC(=O)c2noc3c2CCC3)cc1 | 12.6% [at 0.1 µM] |
| N#C[C@@H]1[C@H](c2ccc(C#Cc3cccc(F)c3)cc2)[C@@H](CO)N1C(=O)C1CC1 | 10.4% [at 12 µM] |
| O=C(Nc1nc2cc3c(cc2s1)OCO3)c1ccco1 | 45.6% [at 0.05 µM] |
| COc1ccc(-c2cn3cc(C)ccc3n2)cc1F | 44.7% [at 12 µM] |
| CCCCn1nnnc1C(c1cc2ccccc2o1)N1CCN(c2ccncc2)CC1 (stereo not drawn) | 11.8% |
| C[C@H](CO)N1C[C@H](C)[C@@H](CN(C)S(=O)(=O)c2cccs2)Oc2c(cccc2N(C)C)C1=O | 11.4% [at 6 µM] |
| O=C(CC1CS(=O)(=O)CC1CC(=O)Nc1ccc2c(c1)OCCO2)Nc1ccc2c(c1)OCCO2 (stereo not drawn) | 38.3% [at 0.8 µM] |
| COc1ccc2oc(C(=O)NCCc3ccccc3)c(C)c2c1 | -55.4% |
| N#C[C@@H]1[C@H](c2ccc(C#Cc3ccccc3F)cc2)[C@@H](CO)N1C(=O)C1CCC1 | 28.6% [at 6 µM] |
| Cn1nnnc1SCC(=O)N1CCN(C(=O)c2ccco2)CC1 | -12.8% [at 0.05 µM] |
| COc1ccccc1CN(C)C[C@@H]1OCc2cnnn2CCCC(=O)N([C@H](C)CO)C[C@H]1C | 11% [at 0.38 µM] |
| O=C(c1cc(-c2ccc(Cl)cc2Cl)on1)N1CCOCC1 | 14.9% [at 0.05 µM] |
| COc1ccc(-n2ncc3c(N(C)C4CCCCC4)ncnc32)cc1 | 31.2% [at 0.05 µM] |
| Cc1ccc(S(=O)(=O)N2CCCc3nc(-c4ccc(F)cc4)ccc32)cc1 | 43.2% [at 12 µM] |

| SMILES | max activity |
| --- | --- |
| CCCc1nc(SCC(=O)N2CCC(Cc3ccccc3)CC2)c2c(=O)n(C)c(=O)n(C)c2n1 | 11.8% [at 0.05 µM] |
| CCC(=O)Nc1cc2nn(-c3ccc(OC)cc3)nc2cc1C | 0% [setting not given] |
| Cc1ccc(S(=O)(=O)N2CCCCC2)cc1NC(=O)c1ccc2c(=O)n3c(nc2c1)CCCCC3 | 45.8% [at 6 µM] |
| CC(C)(C)c1ccc(C(=O)NCCOc2ccccc2F)cc1 | 23.5% |
| Cc1noc(C)c1S(=O)(=O)Nc1cccc2c1O[C@H](CN(C)C(=O)Nc1ccc(F)cc1)[C@H](C)CN([C@H](C)CO)C2=O | -6.26% |
| CO[C@@H]1CN(C)C(=O)c2ccc(NC(=O)C3CC3)cc2OC[C@@H](C)NC[C@@H]1C | 12% [at 3 µM] |
| CN(C)S(=O)(=O)c1cccc(NC(=O)COc2ccccc2C(=O)Nc2ccccc2)c1 | -34.1% |
| O=C(NCCc1ccccc1)c1ccc2c(c1)OCCO2 | 15.3% [at 0.195 µM] |
| CC(=O)N1CCCCN2[C@H](CO)[C@H](c3ccc(-c4cccc(C)c4)cc3)[C@@H]2C1 | 30.5% [at 1.6 µM] |
| Cc1ccc2nc(-c3ccc(NC(=O)COC(=O)c4ccco4)cc3)sc2c1 | -11.7% [at 1.6 µM] |
| Cc1ccc(-n2[nH]c(=O)c(-c3ccccn3)c2C)cc1 | 41.3% [at 12 µM] |
| COCC(=O)N[C@@H]1CC[C@@H](CC(=O)NCc2ccccc2OC)O[C@@H]1CO | -9.61% [at 0.05 µM] |
| Cc1ccc(NC(=O)c2ccc3c(c2)OCCO3)cc1C | 32.4% [at 0.38 µM] |
| O=C(NCc1ccco1)c1cc(NS(=O)(=O)c2cccc([N+](=O)[O-])c2)ccc1O | 40.6% [at 0.38 µM] |
| CN1CCN(c2ccc(NC(=O)N3CCc4ccccc43)cc2)CC1 | 17.5% [at 1.6 µM] |
| N#C[C@H]1[C@@H](c2ccc(C3=CCCCC3)cc2)[C@H](CO)N1C(=O)c1ccccn1 | 74.4% [at 12 µM] |
| C[C@@H]1CN([C@H](C)CO)C(=O)CCCn2nncc2CO[C@H]1CN(C)C(=O)Nc1cccc2ccccc12 | 15.4% |
| CCOC(=O)c1sc(NC(=O)Nc2ccccc2F)nc1C | -21.8% [at 0.05 µM] |
| O=C(c1cc(-c2ccc(Cl)cc2Cl)on1)N1CCCC1 | 9.97% [at 0.8 µM] |
| COc1ccc(NC(=O)N(C)C[C@@H]2OCCCC[C@H](C)Oc3ccc(NC(=O)C4CCCCC4)cc3C(=O)N([C@H](C)CO)C[C@@H]2C)cc1 | 11.8% |
| CCOc1ccc(C(=O)Nc2nnc(SCC(=O)NCC3CCCO3)s2)cc1 (stereo not drawn) | 27.5% [at 3 µM] |
| C[C@@H]1CN([C@@H](C)CO)C(=O)c2cc(NS(C)(=O)=O)ccc2O[C@@H](C)CCCCO[C@@H]1CN(C)Cc1ccc(C(F)(F)F)cc1 | -12.9% [at 0.1 µM] |
| CCn1c2ccccc2c2cc(CNCc3ccc(OC)cc3OC)ccc21 | -98.9% |
